About 79,000 compounds went through this panel and 15% of them were active in at least one assay; those are over-represented in the sample as a whole. A number with no mark means an inactive call. Active and inactive are the calls of the source. Rule as the data show it: active = growth inhibition above about 70%; inactive = the rest.

The nature of test [1]: NCI Yeast Anticancer Drug Screen. Data for the rad50 strain (AID 155).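 Also: 0% = growth of vehicle-only cultures of the same strain.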 Conditions: S. cerevisiae rad50 strain growth inhibition; at 50.0 µM; active compounds read high. A digest of the protocol: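 DNA repair mutant yeast, compound exposure, growth read-out; inhibition is taken relative to vehicle.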
Test [2] is described as follows: NCI Yeast Anticancer Drug Screen. Data for the mec2-1 strain (AID 157). Conditions: S. cerevisiae mec2-1 strain, at 50.0 µM, active compounds read high. A digest of the protocol:
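Growth inhibition is read against vehicle-treated controls after compound exposure of the mec2-1 yeast strain, which is defective in DNA damage repair or cell cycle control.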

The nature of test [3]: NCI Yeast Anticancer Drug Screen. Data for the sgs1 mgt1 strain (AID 161).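 Also: 0% = growth of cultures given vehicle only.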 Conditions: S. cerevisiae sgs1 mgt1 strain, at 50.0 µM, active compounds read high. In outline:
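This yeast growth screen uses a strain with defined DNA-repair lesions; compound-treated growth is compared with vehicle-treated growth.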

The nature of test [4]: NCI Yeast Anticancer Drug Screen. Data for the cln2 rad14 strain (AID 165).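 Also: 0% = growth equal to vehicle treated cultures.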 Conditions: S. cerevisiae cln2 rad14 strain, at 50.0 µM, active compounds read high. In outline:
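Growth inhibition, relative to vehicle-treated controls, is the read-out. The test organism is a yeast strain with defined genetic alterations, cln2 rad14.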

A short description of test [5]: NCI Yeast Anticancer Drug Screen. Data for the bub3 strain (AID 167). Conditions: S. cerevisiae bub3 mutant strain, at 50.0 µM, active compounds read high. In outline: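 In this screen, a yeast mutant lacking normal mitotic checkpoint function is challenged with compound. Relative growth versus vehicle gives the inhibition value.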
Test [6] in a line: NCI Yeast Anticancer Drug Screen. Data for the mlh1 rad18 strain (AID 175). Conditions: S. cerevisiae mlh1 rad18 strain growth inhibition; at 50.0 µM; active compounds read high. A digest of the protocol:
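Cells of a genetically altered yeast strain, deficient in DNA damage repair, were treated with compound. Their growth was then compared with that of vehicle-treated cultures to give inhibition.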

Regarding `CC(C)Oc1ccc(N2C(=O)C(C)CNC2=S)cc1` (stereo unspecified), the growth inhibition is -13.9% in test [1]; -1.9% in test [2]; -1.3% in test [3]; 4.9% in test [4]; 6.4% in test [5]; -8.55% in test [6].
On to `CCCNc1nnnn1CCC`, for which the growth inhibition in test [1] was 3.15%; in test [2] it was 5.05%; in test [3], -0.4%; in test [4] it was 4.25%; in test [5] it was 10.9%; in test [6] it was -0.05%.
On to `CC(C)NC(=O)OCCN=C1c2ccccc2C(Br)C(Br)c2ccccc21` (stereo unspecified), for which the growth inhibition in test [1] was 3.25%; in test [2] it was -5.1%; in test [3] it was 2.05%; in test [4], 1.1%; in test [5], 4.9%; in test [6], 8.6%.
As for `O=C(O)Cc1ccc(Oc2ccc(CC(=O)O)cc2)cc1`, the growth inhibition in test [1] was -4.15%; in test [2], -9.5%; in test [3], 1.85%; in test [4] it was -48.8%; in test [5] it was -8.75%; in test [6], 0.55%.
Take `CCOC1CCC(C(C)=O)C(C#N)(C#N)C1(C#N)C#N` (stereo unspecified): the growth inhibition in test [1] is 38.1%; in test [2] it was -9.55%; in test [3] it was -21.6%; in test [4], -7.35%; in test [5], -37.9%; in test [6] it was -42.5%.
With `Nc1nc2sc3ccccc3c(=O)n2n1`, the growth inhibition in test [1] was -10.7%; in test [2], -31.9%; in test [3], 11.5%; in test [4], 19.1%; in test [5], -3.2%; in test [6], -9.85%.
Consider `CCCCCCCCCCCCCCCCc1c(C)ncn(C)c1=O`, for which the growth inhibition in test [1] was -13.9%; in test [2], 2%; in test [3], 5.4%; in test [4], -8.15%; in test [5], -9.2%; in test [6], -49%.
As for `Cn1cnc2ncnc(NCc3ccc(Cl)c(Cl)c3)c21`, the growth inhibition in test [1] was -1.45%; in test [2] it was 18.9%; in test [3], -7.35%; in test [4] it was -21.2%; in test [5], 4.6%; in test [6], -25.1%.
Turning to `COC1=C(C(=O)OC(C)(C)C)[C@]2(C)C(C(=O)OC(C)(C)C)C(OC)=C(C(=O)OC(C)(C)C)[C@]2(C)C1C(=O)OC(C)(C)C` (stereo partly specified), the growth inhibition in test [1] was 30.6%; in test [2], 15.4%; in test [3], 22.8%; in test [4] it was 17.6%; in test [5], -3.25%; in test [6] it was 29.9%.
Consider `FC(F)(F)c1nc(Cl)c2cn[nH]c2n1`, for which the growth inhibition in test [1] was -8.7%; in test [2], 39.6%; in test [3], -1.15%; in test [4], -16.9%; in test [5], 25.9%; in test [6], -24.4%.
Take `CC1(C)C2CCC(=O)C1CC2` (stereo unspecified): the growth inhibition in test [1] is 6.75%; in test [2], 14.2%; in test [3], -22.6%; in test [4], 12.7%; in test [5] it was -37.4%; in test [6] it was -43.5%.
`CCOC(=O)c1ccc(N=NC2Sc3nc4ccccc4n3C2=O)cc1` (stereo unspecified): the growth inhibition in test [1] is -23.6%; in test [2] it was -2.4%; in test [3], -2.65%; in test [4], -51.4%; in test [5], 21.8%; in test [6], -6.3%.
Take `COC(=O)c1cc2ccc(O)c(O)c2cn1`: the growth inhibition in test [1] is 41.1%; in test [2] it was 25.8%; in test [3], 60.3%; in test [4] it was 18.9%; in test [5], 62.4%; in test [6] it was 24.9%.
In the case of `CCCC(C)C(O)CC` (stereo unspecified), the growth inhibition in test [1] was -27.1%; in test [2], -28.9%; in test [3] it was 7.45%; in test [4] it was 13.3%; in test [5], -19.5%; in test [6] it was -10%.
In the case of `Cc1cc(-n2nnc3ccccc3c2=O)on1`, the growth inhibition in test [1] is -21.2%; in test [2] it was -30.7%; in test [3], -17.1%; in test [4], -9.5%; in test [5], -26%; in test [6] it was 2.5%.
For the compound `Cc1ccc([Se](=C(C(=O)c2ccccc2)C(=O)c2ccccc2)c2ccc(C)cc2)cc1`, the growth inhibition is 82.4% (active) in test [1]; 11.7% in test [2]; 35.7% in test [3]; 9.85% in test [4]; 4.95% in test [5]; 54.6% in test [6].
Regarding `O=c1[nH]c(SCc2ccco2)nc2ccccc12`, the growth inhibition in test [1] was 0.05%; in test [2] it was 12.7%; in test [3], 6.3%; in test [4], -23.7%; in test [5], 1.8%; in test [6], -1.75%.
For the compound `OC1CCC2CCCC2C1` (stereo unspecified), the growth inhibition is 1.6% in test [1]; -1.7% in test [2]; -2.2% in test [3]; 1% in test [4]; -8.6% in test [5]; -1.2% in test [6].
As to `COc1cc(/C=C/c2ccnc3ccccc23)ccc1N(C)C`, the growth inhibition in test [1] was 4.7%; in test [2] it was 24.8%; in test [3], 15.6%; in test [4], -32.3%; in test [5], 29.8%; in test [6] it was 24.7%.
As to `CC(=O)OCC1OC(Oc2ccccc2)C(OC(C)=O)C(OC(C)=O)C1OC(C)=O` (stereo unspecified), the growth inhibition in test [1] was -3.4%; in test [2], -5.3%; in test [3], -0.05%; in test [4], 12.4%; in test [5] it was -4.1%; in test [6], -10.7%.
As for `C=CCCC(C)(C(=O)OCC)C(=O)OCC`, the growth inhibition in test [1] is 7.45%; in test [2] it was -15.8%; in test [3], -23.9%; in test [4], -30.3%; in test [5] it was 1.45%; in test [6], -11%.

For the origin of these results see PubChem BioAssay (NCI).
